# From PubChem BioAssay (NCATS)
# Values without a mark were called inactive. Results filed as inconclusive are left out. Where a call stands in place of a potency, no number is given. Activity calls are given as the source filed them. Unless noted, calls come from the whole dose curve; as a rule, active = well fitted curve in the direction sought with a large enough effect; inconclusive = small, poorly fitted or top-dose-only effect, or another doubt; inactive = no such curve, though single readings can be large; an effect the other way counts as inactive or inconclusive.
# How the values were obtained:
# [1] = target: 3',5'-cyclic-AMP phosphodiesterase 4B (Homo sapiens) (UniProt Q07343); experiment: qHTS Assay for Inhibitors of PDE-IV (AID 607; active = well fitted activation curve with a large enough effect in the main read-out, with a control signal flat, not every such curve was filed as active)
# Method in brief: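 The readout is membrane depolarisation from a cAMP-sensing CNG channel, detected with a potential dye at ex 535/em 590. Cells were HEK293-derived (endogenous PDE-IV) at 1000 cells/well, titrated up to 22.9 uM final.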
# [2] = Cell Viability - Mesenchymal (AID 546);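 note: cells exposed to compound for 40 hours before reading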
# Method in brief: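 Human renal mesenchymal cells (glomerulus-derived), 1000 cells/well, 5 hr 37 °C pre-incubation; compound 40 hr, 37 °C; CellTiter-Glo, 20 min RT; luminescence; AC50 via Hill equation.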
# [3] = Cellular Toxicity (caspase-3) HepG2 (AID 654); note: potency is the fitted concentration of half-maximal effect;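 for caspase-3 activation: cells exposed to compound for 16 hours before reading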
# Method in brief: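 Caspase 3/7 activation in HepG2 is measured as rising luminescence after a 16 hr treatment at 37 °C. Values are scaled between DMSO basal and 100 uM tamoxifen, and AC50 is fitted with the Hill equation.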
# [4] = Cellular Toxicity (caspase-3) Jurkat (AID 655); conditions: Jurkat caspase-3 activation, luminescence; caspase-3 activation: at 92.2 µM (top of the series), DMSO = 0%, tamoxifen = 100%;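 note: cells exposed to compound for 16 h at 37 °C before reading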; note: potency is the fitted concentration of half-maximal effect
# Method in brief: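 Jurkat cells (5000/well) in complete medium were treated with compounds for 16 hr at 37 °C, then Caspase-Glo 3/7 luminescence was read after 20 min at room temperature. Data normalized to DMSO (basal) and 100 uM tamoxifen (100%); AC50 from Hill fit.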
# [5] = Cellular Toxicity (caspase-3) HUV-EC-C (AID 656)
# Method in brief: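 HUV-EC-C endothelial cells, 1000/well, were pre-incubated 5 hr at 37°C, then exposed to compounds for 16 hr at 37°C. Caspase-Glo 3/7 luminescence was read after 20 min at room temperature. AC50 came from Hill fits, normalized to DMSO and 100 uM tamoxifen.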
# [6] = Cellular Toxicity (caspase-3) SHSY5Y (AID 657); note: potency is the fitted concentration of half-maximal effect
# Method in brief: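 SH-SY5Y human neuroblastoma cells (1500/well) were treated with compounds for 16 h at 37 °C, then Caspase-Glo 3/7 luminescence was read after 1 h at room temperature. Data normalized to DMSO and 10 uM staurosporine; AC50 from Hill fits.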
# [7] = Cellular Toxicity (caspase-3) BJ (AID 658)
# Method in brief: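 qHTS, BJ fibroblasts, 1000 cells/well; 5 hr preincubation, 16 hr compound, 37 °C; Caspase-Glo 3/7 reagent, 1 hr RT; luminescence. DMSO = 0%, 10 uM staurosporine = 100%. Hill-equation AC50.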
# [8] = Cellular Toxicity (caspase-3) MRC-5 (AID 659)
# Method in brief: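 MRC-5 fibroblasts, 1500/well; 16 h cpd, 37 °C; Caspase-Glo 3/7, 1 h RT; lumi read. Norm: DMSO = 0%, 10 uM staurosporine = 100%. Hill-fit AC50 from qHTS conc-response.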
# [9] = Cellular Toxicity (caspase-3) Mesangial (AID 660);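 note: combined caspase 3 and 7 activity read by Caspase-Glo luminescence; cells exposed to compound for 16 h before the caspase read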
# Method in brief: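 Seed cells derived from normal human renal glomeruli, incubate 5 h, add compounds across concentrations and incubate 16 h at 37 °C. Caspase 3/7 activation is then quantified by luciferase light, with AC50 derived by Hill modeling.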
# [10] = Cellular Toxicity (caspase-3) SK-N-SH (AID 661)
# Method in brief: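 Cells were seeded and incubated 5 hr at 37 °C, dosed with compound over a concentration range for 16 hr, then given Caspase-Glo 3/7 reagent for 1 hr at room temperature before luminescence reading.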
# [11] = Cellular Toxicity (caspase-3) H-4-II-E (AID 663); conditions: H-4-II-E rat hepatoma, scaled: DMSO 0%, 100 µM tamoxifen 100%; at 92.2 µM (top of the series);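 note: cells exposed to compound for 16 hr before readout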
# Method in brief: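 H-4-II-E rat hepatoma, 1500 cells/well, 5 hr settle at 37 °C; compound 16 hr, 37 °C, complete medium; Caspase-Glo 3/7, 20 min RT; luminescence. DMSO = 0%, 100 uM tamoxifen = 100%; Hill-equation AC50.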
# [12] = Cellular Toxicity (caspase-3) Hek293 (AID 664);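 note: cells exposed to compound for 16 h at 37 °C before readout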
# Method in brief: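 qHTS, HEK293 (human embryonic kidney), 16 h cpd exposure in complete medium. Caspase-3/7 activation = luminescence increase; normalized to DMSO/100 uM tamoxifen; Hill-fit AC50.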
# [13] = Cellular Toxicity (caspase-3) N2a (AID 665);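 note: compound exposure lasted 16 h at 37 °C before readout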
# Method in brief: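 Caspase-3/7 activation, measured as increased luminescence from aminoluciferin release, is quantified in mouse N2a cells exposed to compounds for 16 h. Values are normalized to DMSO and 10 uM staurosporine, with AC50 derived by Hill modelling.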
# [14] = Cellular Toxicity (caspase-3) NIH 3T3 (AID 666);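 note: caspase signal read after 16 h compound exposure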
# Method in brief: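 Cells were plated at 1000 per well and incubated 5 hr at 37°C, then compound was added for 16 hr. Caspase-Glo 3/7 reagent followed for 20 min at room temperature before luminescence was read.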
# [15] = Cellular Toxicity (caspase-3) Renal Proximal Tubule (AID 667);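 note: cells exposed to compound for 16 hours at 37 °C before detection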
# Method in brief: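 Primary rat proximal tubule cells, 1000/well, 5 h plating at 37 °C, then compound 16 h at 37 °C. Caspase-Glo 3/7 reagent, 1 h RT, luminescence. Normalized to DMSO (basal) and 10 uM staurosporine (100%); Hill-fit AC50.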
# [16] = target: Guanine nucleotide-binding protein G(i) subunit alpha-1 (Homo sapiens) (UniProt P63096); experiment: qHTS Assay for Inhibitors of RGS12 GoLoco Motif Activity (Green Fluorophore) (AID 879);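 note: negative values mean loss of peptide binding seen as reduced polarization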
# Method in brief: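 A drop in FITC polarization marked displacement of the FITC-tagged RGS12 GoLoco peptide (10 nM) from Gαi1 (50 nM). Compounds were incubated 10 min at room temperature in Tris pH 7.5 buffer containing 150 mM NaCl, 0.1 mM GDP and 0.05% NP40; unlabeled peptide titration served as control.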
# [17] = target: Cytochrome P450 3A4 (Homo sapiens) (UniProt P08684); experiment: qHTS Assay for Inhibitors and Substrates of Cytochrome P450 3A4 (AID 884); note: nearly all actives have a fitted effect of over 50% in size; note: potency is the fitted concentration of half-maximal effect
# Method in brief: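 Luminescent readout of luciferin produced by CYP3A4 (20 nM) dealkylation of Luciferin-PPXE, 25 uM (its KM). NADPH-driven reaction ran 60 min at RT after 10 min compound preincubation; data scaled to 57 uM ketoconazole as 100% inhibition.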
# [18] = target: Cytochrome P450 2C9 (Homo sapiens) (UniProt P11712); experiment: qHTS Assay for Inhibitors and Substrates of Cytochrome P450 2C9 (AID 883); note: nearly all actives have a fitted effect of over 60% in size; note: potency is the fitted concentration of half-maximal effect
# Method in brief: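 Human CYP2C9 (10nM) with Luciferin-H at 100uM (its KM) in 25mM KPO4; compound preincubated 10 min at 37C, then NADPH regeneration for 60 min at 37C. Luciferin read by luminescence after detection reagent; normalized to 57uM sulphaphenazole as full inhibition.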
# [19] = target: Cytochrome P450 2D6 (Homo sapiens) (UniProt P10635); experiment: qHTS Assay for Inhibitors and Substrates of Cytochrome P450 2D6 (AID 891); note: nearly all actives have a fitted effect of over 60% in size; note: potency is the fitted concentration of half-maximal effect
# Method in brief: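 Luminescent read-out of luciferin formed by 5 nM human CYP2D6 demethylating 30 uM Luciferin-ME EGE (Km level) over 60 min at room temperature after NADPH regeneration addition. Data normalized to full inhibition by 1.43 uM quinidine.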
# [20] = target: Cytochrome P450 3A4 (Homo sapiens) (UniProt P08684); experiment: qHTS Assay for Activators of Cytochrome P450 3A4 (AID 885); note: nearly all actives have a fitted effect of over 65% in size
# Method in brief: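 Activators are scored by enhanced luminescence from CYP3A4 conversion of luciferin-PPXE (25uM, equal to KM) to luciferin, after 60 min at RT with an NADPH-regenerating system.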
# Cytochrome P450 3A4 (Homo sapiens), sequence (P08684 whole entry, looked up): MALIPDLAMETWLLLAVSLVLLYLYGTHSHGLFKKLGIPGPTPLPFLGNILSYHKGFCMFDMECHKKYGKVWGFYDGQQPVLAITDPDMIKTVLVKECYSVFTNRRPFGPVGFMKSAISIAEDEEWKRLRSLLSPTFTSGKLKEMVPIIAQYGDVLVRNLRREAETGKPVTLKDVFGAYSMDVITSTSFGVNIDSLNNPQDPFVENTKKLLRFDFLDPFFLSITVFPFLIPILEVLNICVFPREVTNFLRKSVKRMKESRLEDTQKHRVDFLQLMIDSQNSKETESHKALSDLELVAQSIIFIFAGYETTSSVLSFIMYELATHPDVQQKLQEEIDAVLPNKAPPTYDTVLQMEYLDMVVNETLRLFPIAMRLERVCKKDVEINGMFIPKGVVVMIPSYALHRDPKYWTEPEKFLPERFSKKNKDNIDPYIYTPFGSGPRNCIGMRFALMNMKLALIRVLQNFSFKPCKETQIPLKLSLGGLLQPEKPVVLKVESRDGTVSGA
# Cytochrome P450 2D6 (Homo sapiens), sequence (P10635 whole entry, looked up): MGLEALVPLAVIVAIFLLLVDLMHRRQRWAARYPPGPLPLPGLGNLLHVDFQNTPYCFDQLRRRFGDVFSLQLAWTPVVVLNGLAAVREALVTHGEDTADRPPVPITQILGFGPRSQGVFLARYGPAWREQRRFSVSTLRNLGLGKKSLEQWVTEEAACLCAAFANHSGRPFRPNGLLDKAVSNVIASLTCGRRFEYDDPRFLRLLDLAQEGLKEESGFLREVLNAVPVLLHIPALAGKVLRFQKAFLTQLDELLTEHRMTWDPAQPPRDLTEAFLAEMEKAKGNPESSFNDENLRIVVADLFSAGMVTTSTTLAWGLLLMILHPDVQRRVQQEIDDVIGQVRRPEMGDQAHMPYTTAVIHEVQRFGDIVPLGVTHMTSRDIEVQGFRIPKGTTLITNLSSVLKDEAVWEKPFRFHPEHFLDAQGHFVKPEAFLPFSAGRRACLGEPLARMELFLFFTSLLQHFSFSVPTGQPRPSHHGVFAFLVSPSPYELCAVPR
# Cytochrome P450 2C9 (Homo sapiens), sequence (P11712 whole entry, looked up): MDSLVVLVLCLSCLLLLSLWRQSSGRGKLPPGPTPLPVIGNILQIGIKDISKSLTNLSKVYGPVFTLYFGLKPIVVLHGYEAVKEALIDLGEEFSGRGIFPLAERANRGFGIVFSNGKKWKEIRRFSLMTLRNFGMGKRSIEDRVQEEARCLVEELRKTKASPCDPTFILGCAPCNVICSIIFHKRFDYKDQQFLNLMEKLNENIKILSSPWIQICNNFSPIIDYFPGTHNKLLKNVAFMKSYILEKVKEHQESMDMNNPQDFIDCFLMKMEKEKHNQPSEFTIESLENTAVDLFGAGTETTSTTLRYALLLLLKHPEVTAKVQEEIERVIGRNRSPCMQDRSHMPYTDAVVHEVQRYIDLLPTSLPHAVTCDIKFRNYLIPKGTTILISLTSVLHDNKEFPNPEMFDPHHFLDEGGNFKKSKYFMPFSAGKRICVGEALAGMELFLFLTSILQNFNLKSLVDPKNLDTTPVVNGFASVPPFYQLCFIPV
# Guanine nucleotide-binding protein G(i) subunit alpha-1 (Homo sapiens), sequence (P63096 whole entry, looked up): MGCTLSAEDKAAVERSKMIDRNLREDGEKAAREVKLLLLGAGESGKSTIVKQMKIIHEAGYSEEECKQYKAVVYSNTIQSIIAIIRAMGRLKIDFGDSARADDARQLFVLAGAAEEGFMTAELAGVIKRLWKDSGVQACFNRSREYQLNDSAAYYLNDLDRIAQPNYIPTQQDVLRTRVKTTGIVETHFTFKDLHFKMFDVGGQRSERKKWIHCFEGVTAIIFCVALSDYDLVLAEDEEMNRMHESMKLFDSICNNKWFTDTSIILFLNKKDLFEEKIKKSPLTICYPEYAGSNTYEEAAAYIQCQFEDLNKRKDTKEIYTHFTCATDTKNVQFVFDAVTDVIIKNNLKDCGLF
# 3',5'-cyclic-AMP phosphodiesterase 4B (Homo sapiens), sequence (Q07343 whole entry, looked up): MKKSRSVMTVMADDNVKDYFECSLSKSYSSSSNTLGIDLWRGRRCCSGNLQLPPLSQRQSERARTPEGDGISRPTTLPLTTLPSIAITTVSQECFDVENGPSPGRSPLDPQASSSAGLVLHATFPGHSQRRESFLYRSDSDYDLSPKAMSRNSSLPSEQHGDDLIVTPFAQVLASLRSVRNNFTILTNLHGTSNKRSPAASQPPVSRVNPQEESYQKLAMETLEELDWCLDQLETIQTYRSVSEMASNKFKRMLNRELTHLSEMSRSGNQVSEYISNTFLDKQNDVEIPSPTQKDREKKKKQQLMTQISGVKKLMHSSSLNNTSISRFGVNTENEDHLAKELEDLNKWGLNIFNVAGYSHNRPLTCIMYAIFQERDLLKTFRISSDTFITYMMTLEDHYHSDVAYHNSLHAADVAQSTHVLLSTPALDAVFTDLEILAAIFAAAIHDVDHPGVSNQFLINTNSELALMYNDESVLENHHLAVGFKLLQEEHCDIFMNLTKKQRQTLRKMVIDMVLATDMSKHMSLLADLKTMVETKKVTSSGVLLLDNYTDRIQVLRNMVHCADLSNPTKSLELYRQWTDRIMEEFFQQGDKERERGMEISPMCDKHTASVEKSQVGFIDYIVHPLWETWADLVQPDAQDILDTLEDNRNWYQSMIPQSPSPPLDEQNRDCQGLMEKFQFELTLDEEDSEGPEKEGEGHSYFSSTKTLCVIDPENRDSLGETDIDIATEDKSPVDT
smiles,measurement,setting,value
COC1(CS(=O)c2ccccc2)CCN(CCc2c[nH]c3ccc(F)cc23)CC1 (stereo unspecified),outcome,[1],inactive
c1ccc2c(c1)Nc1ccccc1S2,outcome,[2],inactive
same,Potency,[3],inactive
same,caspase-3 activation,[4],0.561%
same,outcome,[5],inactive
same,Potency,[6],inactive
same,outcome,[7],inactive
same,outcome,[8],inactive
same,outcome,[9],inactive
same,outcome,[10],inactive
same,caspase-3 activation,[11],-0.251%
same,outcome,[12],inactive
same,outcome,[13],inactive
same,outcome,[14],inactive
same,outcome,[15],inactive
Cc1ncc(CNC(=O)N(CCCl)N=O)c(N)n1,outcome,[1],inactive
same,outcome,[16],inactive
OCCOc1ccccc1,outcome,[2],inactive
same,Potency,[3],inactive
same,caspase-3 activation,[4],-1.54%
same,outcome,[5],inactive
same,Potency,[6],inactive
same,outcome,[7],inactive
same,outcome,[8],inactive
same,outcome,[9],inactive
same,outcome,[10],inactive
same,caspase-3 activation,[11],-1.74%
same,outcome,[12],inactive
same,outcome,[13],inactive
same,outcome,[14],inactive
same,outcome,[15],inactive
same,Potency,[17],inactive
Oc1ccccc1-c1ccccc1,outcome,[2],inactive
same,Potency,[3],inactive
same,caspase-3 activation,[4],82.5% (active)
same,outcome,[5],inactive
same,Potency,[6],inactive
same,outcome,[7],inactive
same,outcome,[8],inactive
same,outcome,[9],inactive
same,outcome,[10],inactive
same,caspase-3 activation,[11],-0.124%
same,outcome,[12],inactive
same,outcome,[13],inactive
same,outcome,[14],inactive
same,outcome,[15],inactive
same,Potency,[17],inactive
NCC1(CC(=O)O)CCCCC1,outcome,[1],inactive
same,outcome,[16],inactive
same,Potency,[18],inactive
same,Potency,[17],inactive
same,Potency,[19],inactive
COc1ccc(Cc2nccc3cc(OC)c(OC)cc23)cc1OC,Potency,[18],12.6 µM (active)
same,outcome,[20],inactive
same,Potency,[19],12.6 µM (active)
CCCN1CCC[C@@H]2Cc3[nH]ncc3C[C@H]21,outcome,[1],inactive
same,outcome,[16],inactive
same,Potency,[17],inactive
c1ccc(C2CC2)c(OCC2=NCCN2)c1,outcome,[1],inactive
same,outcome,[16],inactive
same,Potency,[19],5.01 µM (active)
CC(C)(C)NCC(O)c1cc(Cl)c(N)c(Cl)c1 (stereo unspecified),outcome,[20],inactive
Cc1nc2n(c(=O)c1CCN1CCC(c3noc4cc(F)ccc34)CC1)CCCC2,Potency,[19],3.16 µM (active)
COc1ccccc1N1CCNCC1,outcome,[1],inactive
same,outcome,[16],inactive
same,Potency,[17],inactive
CC(C)=CC1C(C(=O)OCc2cccc(Oc3ccccc3)c2)C1(C)C (stereo unspecified),Potency,[17],inactive
O=C(O)c1ccc2[nH]cc(CCCCN3CC=C(c4ccccc4)CC3)c2c1,Potency,[17],inactive
CCC1C(=O)OCC1Cc1cncn1C (stereo unspecified),outcome,[20],inactive
CCCN(CCC)CCc1cccc2c1CC(=O)N2,Potency,[18],inactive
same,Potency,[19],3.16 µM (active)
COc1ccc(C(CN(C)C)C2(O)CCCCC2)cc1 (stereo unspecified),Potency,[17],inactive
CC(CCc1ccccc1)NC(C)C(O)c1ccc(O)cc1 (stereo unspecified),Potency,[17],inactive
CN(C)CCC=C1c2ccccc2CCc2ccccc21,Potency,[19],7.94 µM (active)
CCC1(C2=NCCN2)Cc2ccccc2O1 (stereo unspecified),Potency,[17],inactive
Cc1c(OCC(F)(F)F)ccnc1CS(=O)c1nc2ccccc2[nH]1 (stereo unspecified),Potency,[19],31.6 µM (active)
O=[N+]([O-])c1cc([As](=O)(O)O)ccc1O,outcome,[1],inactive
same,Potency,[17],inactive
N[C@@H](Cc1ccc(N(CCCl)CCCl)cc1)C(=O)O,Potency,[3],31.6 µM (active)
same,Potency,[4],25.1 µM (active)
same,outcome,[5],inactive
same,Potency,[6],2.51 µM (active)
same,outcome,[7],inactive
same,outcome,[8],inactive
same,caspase-3 activation,[11],116% (active)
same,outcome,[12],inactive
same,outcome,[13],inactive
same,outcome,[20],inactive
CC(=O)Nc1cc([As](=O)(O)O)ccc1O,Potency,[17],inactive
NN=C(N)N,outcome,[1],inactive
same,outcome,[16],inactive
same,outcome,[20],inactive
NCCc1cc(O)c(O)cc1O,Potency,[17],inactive
Cc1cc(SCc2sc(-c3ccc(C(F)(F)F)c(F)c3)nc2C)ccc1OCC(=O)O,Potency,[17],7.94 µM (active)
same,outcome,[20],inactive
Clc1ccc(COC(Cn2ccnc2)c2ccc(Cl)cc2Cl)cc1 (stereo unspecified),caspase-3 activation,[4],99.7% (active)
same,Potency,[6],inactive
same,outcome,[7],inactive
same,outcome,[8],inactive
same,outcome,[9],inactive
same,outcome,[10],inactive
same,outcome,[13],inactive
same,outcome,[14],inactive
same,outcome,[15],inactive
same,outcome,[20],inactive
NCC(CC(=O)O)c1ccc(Cl)cc1 (stereo unspecified),outcome,[16],inactive
same,outcome,[20],inactive
Clc1cccc(N2CCNCC2)c1,outcome,[1],inactive
same,outcome,[16],inactive
same,outcome,[20],inactive
same,Potency,[19],3.98 µM (active)
COc1cc2c(c(OC)c1OC)-c1ccc(OC)c(=O)cc1[C@@H](NC(C)=O)CC2,Potency,[18],3.16 µM (active)
same,Potency,[19],0.794 µM (active)
CC(C)CC(N(C)C)C1(c2ccc(Cl)cc2)CCC1 (stereo unspecified),outcome,[20],inactive
CC(=O)[C@H]1CC[C@H]2[C@@H]3CC[C@H]4C[C@H](O)CC[C@]4(C)[C@H]3C(=O)C[C@]12C,outcome,[16],inactive
CC[N+]1(C)CCCC(OC(=O)C(O)(c2ccccc2)c2ccccc2)C1 (stereo unspecified),Potency,[17],inactive
